Tau fibril FP – qHTS for Inhibitors of Tau Fibril Formation, Fluorescence Polarization. K18 P301L tau heparin fibrillization, Alexa594 FP, 6 h. Potency, µM (series often up to 57.7 µM), inactives show at the highest dose activity, negative = inhibition, usual class: inhibitors. hit rate 0.39% among 280,000. AID 1468, 2008; note: nearly all actives have a fitted effect of over 55% in size
Target sequence (P10636 561-689 P618L limits assumed): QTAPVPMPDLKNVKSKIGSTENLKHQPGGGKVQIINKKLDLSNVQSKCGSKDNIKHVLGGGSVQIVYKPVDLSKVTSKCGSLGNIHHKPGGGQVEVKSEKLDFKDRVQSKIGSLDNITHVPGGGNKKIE
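Steps: dispense K18 P301L tau (15 uM plus 0.24 uM Alexa 594 tracer, final) in pH 7 sodium acetate; add compound; add heparin (20 uM final); incubate 6 hr, 37 C; add ThT (30 uM final); after 1 hr ambient, read FP.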
TRb SRC2 PPI – qHTS for Inhibitors of the Interaction of Thyroid Hormone Receptor and Steroid Receptor Coregulator 2; Potency, µM (top dose mostly 106 µM), without a hit: top-dose activity change, negative = inhibition, usual class: inhibitors; TRbeta-SRC2 peptide binding, fluorescence polarization; receptor liganded with 1 µM T3; hit rate 0.065% among 280,000;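 note: plate controls were bound peptide for no effect and peptide without receptor for full effect; nearly all actives have a fitted effect of over 50% in size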
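Assay buffer: 20 mM Tris-HCl, 100 mM NaCl, 10% glycerol, 1 mM EDTA, 0.01% NP-40, 1 mM DTT, 1 uM T3, 5% DMSO; TRb LBD 0.6 uM, Texas Red SRC2 20 nM; FP after 5 hr.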
RGS12 GoLoco inh – qHTS Assay for Inhibitors of RGS12 GoLoco Motif Activity (Red Fluorophore). Guanine nucleotide-binding protein G(i) subunit alpha-1 (Homo sapiens), P63096. Gai1:RGS12 GoLoco peptide FP, rhodamine, 10 min. Potency, µM (top dose mostly 61.6 µM), without a hit: at the top dose activity, negative = inhibition, most hits filed as inhibitors. hit rate 0.44% among 230,000; active = well fitted inhibition curve with a large enough effect, not every such curve was filed as active; inactive = no such curve, though single readings can be large or run the other way; note: nearly all actives have a fitted effect of over 30% in size
Target sequence (P63096 whole entry, looked up): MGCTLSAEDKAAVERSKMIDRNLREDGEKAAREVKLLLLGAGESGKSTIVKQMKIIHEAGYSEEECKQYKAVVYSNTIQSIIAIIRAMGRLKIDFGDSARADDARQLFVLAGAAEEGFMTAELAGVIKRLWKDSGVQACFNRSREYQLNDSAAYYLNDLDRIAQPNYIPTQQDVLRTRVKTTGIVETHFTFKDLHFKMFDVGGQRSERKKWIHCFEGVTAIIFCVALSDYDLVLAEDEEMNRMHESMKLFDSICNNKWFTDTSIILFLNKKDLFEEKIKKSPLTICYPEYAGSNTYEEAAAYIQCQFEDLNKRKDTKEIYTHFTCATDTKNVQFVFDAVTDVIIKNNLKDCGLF
TexasRed fluor – Total Fluorescence Counterscreen for Inhibitors of the Interaction of Thyroid Hormone Receptor and Steroid Receptor Coregulator 2 | TRb/SRC2 Texas Red total fluorescence interference | Potency, µM (series often up to 106 µM), for the others: top-dose fluorescence change, negative = quenching | hit rate 0.29% among 280,000 | AID 1479, 2009; active = well fitted curve in either direction with a large enough effect; inconclusive = small, poorly fitted or top-dose-only effect
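Human TRb ligand-binding domain at 0.6 uM with 20 nM Texas Red SRC2 peptide in Tris buffer containing 1 uM T3 and 5% DMSO, incubated with compound 5 h at ambient temperature. Total fluorescence (555/632 nm) calculated as parallel + 2 × perpendicular.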
Tau fluor counter – Counterscreen qHTS for Inhibitors of Tau Fibril Formation, Fluorescence Polarization; hit rate 0.93% among 280,000; tau K18 P301L Alexa594 fluorescence, heparin fibrillization; Potency, µM (titrated, usually from 57.7 µM), for inactives: at the top dose activity change, negative = decrease; note: nearly all actives have a fitted effect of over 55% in size
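Human tau K18 P301L (15 uM unlabeled, 0.24 uM Alexa 594-labeled) in 100 mM sodium acetate pH 7 with 20 uM heparin, 6 hr at 37 C. ThT 30 uM added, 1 hr ambient; Alexa 594 FP and total fluorescence read at 555/632 nm.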
Tau ThT inhib – qHTS for Inhibitors of Tau Fibril Formation, Thioflavin T Binding. Microtubule-associated protein tau (Homo sapiens), P10636. recombinant tau K18 P301L (four-repeat tau fragment), heparin-induced fibrillization, ThT fluorescence. Potency, µM (highest dose often 57.4 µM), for the others: at the top dose activity, negative = inhibition, usual class: inhibitors. hit rate 2.1% among 270,000; note: nearly all actives have a fitted effect of over 55% in size
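Heparin-induced fibrillization of the P301L-mutant K18 repeat-domain fragment of human tau was followed by ThT binding in quantitative high-throughput format.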
An asterisk follows results filed as active; ? = inconclusive; . = no result shown; [ ] = dose if it differs, or a comment. This is a sample that favours compounds with a hit; in the whole collection about 3.1% have one here. Unless noted, calls come from the whole dose curve; as a rule, active = well fitted curve in the direction sought with a large enough effect; inconclusive = small, poorly fitted or top-dose-only effect, or another doubt; inactive = no such curve, though single readings can be large; an effect the other way counts as inactive or inconclusive. Unless noted, % is set by controls: 0 for no effect and ±100 for the full control effect; potency is the fitted concentration of half-maximal effect.

SMILES | Tau fibril FP | TRb SRC2 PPI | RGS12 GoLoco inh | TexasRed fluor | Tau fluor counter | Tau ThT inhib
O=C(CSc1n[nH]c(=O)n1-c1cccnc1)N1CCOCC1 | 3% | -3% | 6% | -4% | -3% | 1%
Cc1sc2nc(SCc3nc(-c4ccccc4)no3)n(-c3ccccc3)c(=O)c2c1C | -8% | -18% | 10µM* | -1% | -4% | 1%
N#Cc1c(N2CCOCC2)nc(N2CCCCC2)c2c1CCN(C1CCCCC1)C2 | -1% | 1% | -3% | 0% | -6% | -13%
O=C1C(Cl)=C(N2CCOCC2)C(=O)N1c1ccccc1Cl | 20µM* | -7% | -3% | -1% | ? | 14µM*
CCN(CC)S(=O)(=O)c1ccc(C(=O)NC2CC(=O)N(c3ccc4c(c3)OCCO4)C2)cc1 (stereo not drawn) | 0% | 1% | . | -1% | -12% | -6%
Cc1ccccc1OCCNc1cc(N2CCCCC2)ccc1[N+](=O)[O-] | 0% | -7% | 6% | 1% | ? | ?
N#Cc1c(Nc2cccc(F)c2)sc(C(=O)c2ccc(Cl)cc2)c1N | ? | -3% | . | 2% | ? | 28µM*
CC(C)CCNC(=O)C(c1ccco1)N(CC1CCCO1)C(=O)Cn1nnc2ccccc21 (stereo not drawn) | 8% | -5% | 4% | -3% | 7% | 2%
Cc1cccc2[nH]c3c(N4CC=C(c5ccc(F)cc5)CC4)ncnc3c12 | ? | 3% | 6% | -1% | 14µM*[quencher] | ?
O=C(N/N=C/c1ccc([N+](=O)[O-])o1)c1ccc(O)cc1 | 4% | 0% | 12% | 0% | -30% | 10µM*
Cc1c(NC(=O)/C(C#N)=C/c2ccc(-c3ccc(Cl)cc3)o2)c(=O)n(-c2ccccc2)n1C | 8% | 3% | 5% | -4% | -19% | 14µM*
COc1cccc(NC(=O)Nc2cc(-c3cn4cccnc4n3)ccc2C)c1 | ? | 7% | . | -9% | -13% | -8%
COc1cccc(NC(=O)Cc2ccccc2)c1 | 3% | 0% | 2% | -6% | -6% | -13%
Cc1ccc2ccc(C(Nc3ccccn3)c3ccccc3)c(O)c2n1 (stereo not drawn) | 6% | -5% | 0% | -36% | -19% | ?
CCOC(=O)C1CCN(C(=O)c2cc3sc(C)cc3n2C)CC1 | 0% | -1% | . | -20% | -4% | -6%
Cc1ccccc1Nc1nc(-c2sc(NC(=O)c3ccccc3)nc2C)cs1 | 4% | 3% | 19% | 8% | ? | ?
Cn1nc(C(=O)NCc2ccc(Cl)cc2)c2c1-c1ccccc1S(=O)(=O)C2 | 4% | -8% | . | ? | -7% | -9%
Cc1ccc(NCCC(=O)c2cccc([N+](=O)[O-])c2)c(C)c1 | ? | -18% | -6% | -1% | 16µM*[quencher] | ?
CCCCN1C(=O)CN(C2CCCCCC2)C(=O)C1c1ccc(OCCC)c(OC)c1 (stereo not drawn) | 7% | 2% | . | -2% | -2% | -4%
Cc1cc(N2CCCC2)ccc1/C=C1/C(=O)N(C)C(=S)N1C | ? | 4% | 43% | 0% | -11% | ?
CCN(CC(=O)NC(C)C)C(=O)C(CCSC)NC(=O)c1cccc(C)c1 (stereo not drawn) | 4% | -14% | 7% | -2% | -4% | -6%
CCOC(=O)c1c(N)sc(N)c1C(=O)OCC | ? | 1% | 13% | -3% | ? | 14µM*
O=C(CSc1nc2ccccc2s1)Nc1cc(S(=O)(=O)N2CCOCC2)ccc1Cl | 1% | -8% | 52% | ? | ? | -10%
C/C(=N/Nc1ccc([N+](=O)[O-])cc1)c1ccc(C)cc1C | ? | 8% | 13% | 3% | 10µM*[quencher] | 4.5µM*
O=C1NN(c2ccc(F)cc2)C(=O)/C1=C\c1cnn(-c2ccccc2)c1 | -2% | -12% | 16% | -1% | 5% | 5%
SMILES | Tau fibril FP | TRb SRC2 PPI | RGS12 GoLoco inh | TexasRed fluor | Tau fluor counter | Tau ThT inhib
O=C1/C(=C\c2cccs2)Sc2ccc3ccccc3c21 | -2% | -12% | -12% | 10% | -22% | 1µM*
c1cc(CNc2ccc(N3CCOCC3)cc2)ccn1 | ? | -13% | -3% | 2% | ? | 22µM*
O=C(Nc1cc(Sc2nc3ccccc3s2)cc([N+](=O)[O-])c1)c1ccccc1F | ? | 3% | 7% | 1% | 13µM*[quencher] | -15%
CCOC(=O)c1ccc(NS(=O)(=O)c2ccc3c(c2)n(C)c(=O)n3C)cc1 | -15% | 11% | . | 4% | -20% | -9%
Cc1ccc(S(=O)(=O)c2nc(Nc3nccs3)sc2Cl)cc1 | 2% | 0% | 20% | 1% | 16µM*[quencher] | ?
CCOC(=O)c1ccc(NC(=O)c2ccccc2[N+](=O)[O-])cc1 | -5% | 4% | -3% | -2% | -9% | -7%
Cc1cc(/C=N/n2cnnc2)c(O)c([N+](=O)[O-])c1 | 11% | -1% | 10% | -9% | -6% | 4µM*
Cc1onc(-c2c(F)cccc2Cl)c1C(=O)Nc1c(C)n(C)n(-c2ccccc2)c1=O | -1% | -3% | . | -4% | -11% | -4%
CCN(CC)c1ccc(/C=N/NC(=O)c2cnccn2)cc1 | -4% | -12% | -13% | -6% | -17% | 14µM*
COc1cc(/C=C(\C#N)C(=O)NCCc2ccccc2)cc(OC)c1O | 2% | 1% | -4% | -8% | -29% | ?
Cc1ccc(C(=O)COC(=O)c2cnccn2)cc1 | 7% | 0% | -8% | 3% | 10% | 8%
Cc1cccc(NC(=S)/N=C(\N)Nc2nc(C)c3ccccc3n2)c1 | 2% | 9% | 39% | -2% | 10% | 11%
COc1ccc(-c2cnnc(N/N=C/c3ccc(-c4ccc([N+](=O)[O-])cc4)o3)n2)cc1 | 8% | -10% | 3% | 0% | 16% | 10%
CCCCNc1cc(N2CCN(C3CCCCC3)CC2)c2noc3c2c1C(=O)c1ccccc1-3 | 7% | -3% | . | 2% | ? | 16µM*

Compound activity: PubChem, National Center for Advancing Translational Sciences (NCATS)
